From PubChem BioAssay
Calls of active or inactive are those of the source. Unless noted, the rule behind the calls is not given here.

Key:
[1] = HepG2 liver cancer cell viability effects, profiling panel, resazurin fluorescence, 24 h, PK04 Diversity Set (AID 1172); conditions: higher = more signal
[2] = basal S. cerevisiae growth modulation, no modifier, primary screen, OD600, strain BY4716, 24 h, basal condition (AID 1173); conditions: OD600, 24 h, higher = more signal, called active from +8 up or from −8 down
[3] = MM1S myeloma cell viability, profiling panel, resazurin fluorescence, basal, 24 h, PK04 Diversity Set (AID 1174); conditions: higher = more signal, called active from +8 up or from −8 down;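 note: MM1S multiple myeloma cell line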
[4] = biological target: Dihydroorotate dehydrogenase (quinone), mitochondrial (Plasmodium falciparum (isolate 3D7)) (UniProt Q08210); test: PfDHODH enzyme inhibitors, primary screen, biochemical, C-terminal His tag, absorbance 600 nm (AID 1175); conditions: DCIP absorbance 600 nm, higher = more signal, called active from +8 up or from −8 down;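 note: recombinant parasite enzyme with a five histidine tag at its C terminus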
Chain of Dihydroorotate dehydrogenase (quinone), mitochondrial (Plasmodium falciparum (isolate 3D7)) (Q08210 whole entry, looked up): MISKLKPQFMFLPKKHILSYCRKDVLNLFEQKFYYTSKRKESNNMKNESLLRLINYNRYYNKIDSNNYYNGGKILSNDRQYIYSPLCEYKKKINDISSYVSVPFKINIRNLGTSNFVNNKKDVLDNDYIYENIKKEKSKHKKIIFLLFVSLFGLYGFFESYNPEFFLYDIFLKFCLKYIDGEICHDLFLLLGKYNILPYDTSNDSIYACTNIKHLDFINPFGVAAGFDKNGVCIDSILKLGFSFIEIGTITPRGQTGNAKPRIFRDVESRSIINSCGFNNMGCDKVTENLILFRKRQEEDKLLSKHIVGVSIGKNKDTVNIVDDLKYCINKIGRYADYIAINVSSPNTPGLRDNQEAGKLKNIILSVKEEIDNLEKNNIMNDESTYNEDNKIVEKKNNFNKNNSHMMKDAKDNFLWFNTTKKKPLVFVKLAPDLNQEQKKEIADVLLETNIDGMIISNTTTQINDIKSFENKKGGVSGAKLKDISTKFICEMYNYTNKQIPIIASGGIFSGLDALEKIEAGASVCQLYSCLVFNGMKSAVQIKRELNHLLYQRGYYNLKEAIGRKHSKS

[5] = P. aeruginosa biofilm formation inhibitors, primary screen, strain PAO1, LB-PBS medium, absorbance 600 nm (AID 1176); conditions: P. aeruginosa PAO1 growth/biofilm, A600, 12 h; higher = more signal
[6] = S. cerevisiae RM11-1a growth modifiers, primary screen, strain RM11-1a, OD600, basal, 24 h (AID 1177); conditions: OD600, 24 h, higher = more signal, called active from +8 up or from −8 down;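 note: cultures grown under basal conditions with no added stressor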
[7] = E. coli acrAB mutant growth effects, primary screen, E. coli filamentation inducers, strain DRC39, OD650, 24 h (AID 1178); conditions: higher = more signal, called active from +8 up or from −8 down;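 note: growth measured as culture turbidity by optical density at 650 nm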
[8] = E. coli acrAB mutant growth effects, primary screen, E. coli filamentation inducers, strain DRC39, OD650, 48 h (AID 1179);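 note: screen aims at cell division blockers that make cells filament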; conditions: E. coli DRC39 delta-acrAB growth, higher = more signal, called active from +8 up or from −8 down
[9] = RPMI8226 myeloma cell viability, profiling panel, resazurin fluorescence, basal, 24 h, PK04 Diversity Set (AID 1180); conditions: higher = more signal;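 note: RPMI8826 multiple myeloma cell line at 5000 cells per well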
[10] = biological target: E3 ubiquitin-protein ligase XIAP (Homo sapiens) (UniProt P98170); test: XIAP binders, primary screen, biophysical, small-molecule microarray, fluorescence 635 nm (AID 1181); conditions: small-molecule microarray binding, higher = more signal;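 note: score merges 667 nm emission and signal to noise over triplicate slides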
Chain of E3 ubiquitin-protein ligase XIAP (Homo sapiens) (P98170 whole entry, looked up): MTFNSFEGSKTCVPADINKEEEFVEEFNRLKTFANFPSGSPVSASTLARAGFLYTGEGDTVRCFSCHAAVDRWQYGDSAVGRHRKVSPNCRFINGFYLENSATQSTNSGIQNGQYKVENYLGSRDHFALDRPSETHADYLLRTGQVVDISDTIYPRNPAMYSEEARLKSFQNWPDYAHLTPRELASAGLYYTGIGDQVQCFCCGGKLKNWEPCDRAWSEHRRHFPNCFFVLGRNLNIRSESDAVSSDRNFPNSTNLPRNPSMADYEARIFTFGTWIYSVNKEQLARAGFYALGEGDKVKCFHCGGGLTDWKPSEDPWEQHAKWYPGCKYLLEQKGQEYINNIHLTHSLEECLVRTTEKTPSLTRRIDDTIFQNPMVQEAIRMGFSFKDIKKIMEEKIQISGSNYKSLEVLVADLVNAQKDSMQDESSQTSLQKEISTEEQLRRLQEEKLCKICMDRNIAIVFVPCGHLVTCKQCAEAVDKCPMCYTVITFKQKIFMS

[11] = test system: XIP peptide (Xip251-270) binding; test: small-molecule binders of XIP peptide, primary screen, biochemical, small-molecule microarray, fluorescence 635/667 nm, 0.1 µg/mL protein (AID 1182); conditions: fluorescent protein binding, 635 nm, higher = more signal, called active from +8 up or from −8 down
XIP peptide (Xip251-270) = test: small-molecule binders of XIP peptide, primary screen, biochemical, small-molecule microarray, fluorescence 635/667 nm, 0.5 µg/mL protein (AID 1183); conditions: small-molecule microarray binding, fluorescence 635 nm; higher = more signal
[12] = Plasmodium falciparum growth inhibition, primary screen, strain 3D7, DAPI fluorescence, 100 nL (AID 1184);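 note: parasites grown inside human red blood cells in medium with human serum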; conditions: P. falciparum 3D7 growth, 3 d, higher = more signal
[13] = biological target: Homeobox protein Hox-A13 (Mus musculus) (UniProt Q62424); test: inhibitors of HoxA13-DNA binding, primary screen, biochemical, fluorescence polarization, labeled oligonucleotide (AID 1185); conditions: 15 min, higher = more signal, called active from +8 up or from −8 down
Chain of Homeobox protein Hox-A13 (Mus musculus) (Q62424 whole entry, looked up): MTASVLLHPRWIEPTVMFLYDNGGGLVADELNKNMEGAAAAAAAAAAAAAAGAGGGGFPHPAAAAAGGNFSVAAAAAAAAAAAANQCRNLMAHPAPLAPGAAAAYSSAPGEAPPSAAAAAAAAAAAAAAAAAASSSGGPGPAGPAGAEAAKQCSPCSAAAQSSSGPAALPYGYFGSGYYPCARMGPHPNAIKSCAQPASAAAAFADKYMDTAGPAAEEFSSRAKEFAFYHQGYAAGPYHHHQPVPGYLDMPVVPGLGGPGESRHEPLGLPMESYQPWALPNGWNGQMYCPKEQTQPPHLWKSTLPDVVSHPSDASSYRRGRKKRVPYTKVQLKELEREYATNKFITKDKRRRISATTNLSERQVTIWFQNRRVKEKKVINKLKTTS

[14] = inhibitors of hydroxyurea-induced Chk1 phosphorylation, primary screen, imaging, HeLa, phospho-Chk1 antibody, percent positive cells (AID 1186); conditions: hydroxyurea-induced phospho-Chk1 immunofluorescence imaging, higher = more signal
[15] = inhibitors of hydroxyurea-induced Chk1 phosphorylation, primary screen, imaging, HeLa, phospho-Chk1 nuclear intensity (AID 1187); conditions: hydroxyurea-induced phospho-Chk1 immunofluorescence imaging, higher = more signal

Compound | z-score [1] | z-score [2] | z-score [3] | composite z-score [4] | z-score [5] | z-score [6] | z-score [7] | z-score [8] | z-score [9] | composite z-score [10] | composite z-score [11] | composite z-score (XIP peptide (Xip251-270)) | z-score [12] | z-score [13] | z-score [14] | z-score [15]
O=C1[C@H]2C=C(Br)[C@H](C[C@@H]2OCCCCCCO)[C@@]12CO2 | -0.629 | -1.3 (inactive) | -1.43 (inactive) | 0.571 (inactive) | 0.756 (inactive) | 0.414 (inactive) | -0.748 (inactive) | -0.602 (inactive) | -0.899 | -0.395 | -0.358 (inactive) | -0.777 | -0.355 | -1.84 (inactive) | 0.73 (inactive) | 0.231 (inactive)
O=C1OCCC=C[C@H]2OC34C=CCN(c5ccc(Cl)cc5)C(=O)[C@H]3N(CCCO)C(=O)[C@@H]4C12 (stereo partly drawn) | -0.281 | -0.757 (inactive) | 0.357 (inactive) | -0.792 (inactive) | 0.248 (inactive) | -0.163 (inactive) | 0.881 (inactive) | 0.415 (inactive) | -0.658 | -0.0826 | -0.869 (inactive) | -0.481 | -1.83 | -3.2 (inactive) | -0.511 (inactive) | -0.536 (inactive)
CCOC(=O)C[C@H]1[C@H](OC(=O)c2ccc(-c3ccccc3)cc2)[C@@H](NC(=O)c2ccccc2)c2cc(OCCCO)ccc2N1C(=O)c1ccc2ccccc2n1 | -0.471 | 0.171 (inactive) | -0.397 (inactive) | -0.12 (inactive) | -0.17 (inactive) | -0.888 (inactive) | 0.27 (inactive) | 0.256 (inactive) | -0.258 | 0.132 | 0.304 (inactive) | 0.0388 | 1.24 | -1.19 (inactive) | -0.0348 (inactive) | -0.234 (inactive)
CCCCC(=C=CC[C@@H](O)c1cccc(OCCO)c1)C[C@@H](O)c1ccccn1 | 0.599 | -1.56 (inactive) | 0.0382 (inactive) | -1.42 (inactive) | 0.968 (inactive) | 0.129 (inactive) | 0.584 (inactive) | 0.493 (inactive) | 0.695 | -0.102 | 1.26 (inactive) | 0.75 | -0.12 | -5.42 (inactive) | -0.0346 (inactive) | 0.159 (inactive)
NC(=O)N1C(=O)C2C(C1=O)C1C=C(CCCO)C2C(C2CC2)N1Cc1cc2c(cc1Br)OCO2 (stereo not drawn) | -0.437 | -1.85 (inactive) | -0.264 (inactive) | -0.659 (inactive) | -0.778 (inactive) | -0.492 (inactive) | -0.298 (inactive) | -0.562 (inactive) | -0.46 | 0.0479 | -0.0845 (inactive) | -0.102 | 1.74 | -7.26 (inactive) | 0.207 (inactive) | 0.727 (inactive)
CC(C)(C)OC(=O)CC[C@]1(C(=O)NCCN2CCOCC2)COC(c2ccc(OCCCO)cc2)=N1 | 0.0093 | 0.321 (inactive) | 0.382 (inactive) | 0.731 (inactive) | -0.525 (inactive) | 0.345 (inactive) | 0.119 (inactive) | 1.18 (inactive) | 0.513 | -0.0118 | 1.16 (inactive) | 0.759 | 0.51 | -3.66 (inactive) | -0.131 (inactive) | 0.0826 (inactive)
C=C(CCCC)C(=O)CC[C@H](OC(=O)c1cccnc1)c1ccc(OCCO)cc1 | -0.91 | -0.329 (inactive) | -3.27 (inactive) | -0.816 (inactive) | 1.09 (inactive) | 1.32 (inactive) | -0.911 (inactive) | -0.855 (inactive) | -3.01 | 0.0322 | 0.0908 (inactive) | -0.543 | -2.96 | -5.21 (inactive) | 0.457 (inactive) | 0.433 (inactive)
COc1ccc([Si](C)(C)[C@@H]2[C@@H](CCO)O[C@]3(C(=O)N(Cc4cccc(N5CCOC5=O)c4)c4ccccc43)[C@H]2C)cc1 | -1.09 | 2.41 (inactive) | -3.35 (inactive) | -0.346 (inactive) | 2.95 (inactive) | 6.05 (inactive) | 1.4 (inactive) | 0.44 (inactive) | -2.78 | -0.0599 | 0.473 (inactive) | 0.332 | -2.54 | -4.2 (inactive) | -0.609 (inactive) | -0.553 (inactive)
C=C(CCCC)/C(=C/C[C@@H](OC(C)=O)c1cccc(OCCO)c1)c1cnc2ccccc2c1 | -0.256 | -0.236 (inactive) | -0.657 (inactive) | -3.06 (inactive) | 0.108 (inactive) | 0.647 (inactive) | 0.309 (inactive) | -0.132 (inactive) | 0.418 | -0.173 | -0.276 (inactive) | 0.114 | -2.99 | -4.61 (inactive) | -0.24 (inactive) | -0.359 (inactive)
O=C1C2C=CC(C(O)C=Cc3ccc([N+](=O)[O-])cc3)N(n3cnnc3)C2C(=O)N1Cc1ccccc1 (stereo not drawn) | 0.178 | -0.586 (inactive) | -0.519 (inactive) | 0.607 (inactive) | 0.601 (inactive) | -0.155 (inactive) | -0.866 (inactive) | -0.721 (inactive) | -0.647 | -0.236 | 1.01 (inactive) | 0.856 | -0.0257 | -3.97 (inactive) | -0.253 (inactive) | -0.32 (inactive)
NC(=O)[C@@]1(Cc2ccccc2)N=C(c2ccc(OCCCO)cc2)O[C@H]1c1ccccc1 | -0.815 | -1.05 (inactive) | 0.597 (inactive) | 0.842 (inactive) | 0.466 (inactive) | -0.541 (inactive) | 1.54 (inactive) | 0.915 (inactive) | -0.0693 | 0.225 | 1.08 (inactive) | -0.41 | -0.689 | -5.07 (inactive) | -0.18 (inactive) | 0.135 (inactive)
O=C1O[C@H](c2ccccc2)[C@H](c2ccccc2)N2[C@H]1[C@@H](C(=O)NC[C@H](O)c1ccccc1)[C@]1(C(=O)Nc3ccccc31)[C@H]2c1ccc(O)cc1 | -1 | 0.0934 (inactive) | -1.16 (inactive) | 0.668 (inactive) | 0.346 (inactive) | 1.46 (inactive) | 0.759 (inactive) | 0.315 (inactive) | -2.77 | 0.166 | 1.5 (inactive) | 0.665 | -0.834 | -4.25 (inactive) | -0.0383 (inactive) | 0.188 (inactive)
CN(C)CCCCCCNC(=O)[C@@H]1C[C@@H]2C(=O)N[C@@H](CCCC[N+](C)(C)C)C(=O)N2[C@@H]1c1ccc(O)cc1 | -0.916 | -0.661 (inactive) | -1.07 (inactive) | -1.06 (inactive) | -0.0212 (inactive) | -0.0569 (inactive) | 0.301 (inactive) | 0.575 (inactive) | -0.746 | 0.0785 | 0.759 (inactive) | 0.146 | 1.99 | -1.64 (inactive) | 0.702 (inactive) | 0.0464 (inactive)
